Shown are actives, neighbours in structure and some others; about 3% of the full set was active somewhere.
PLK1 PBD inh: inhibitors of human PLK1 polo-box domain binding; AID 720504; Potency, µM, for inactives: max response, negative = inhibition, most hits filed as inhibitors; P53350; hit rate 2.8% among 360,000; Plk1 PBD binding of FITC phosphopeptide, fluorescence polarization; also: series mostly up to about 57 µM; nearly all actives have a fitted effect of over 65% in size
KAT2A inh: blocks human GCN5L2 histone acetyltransferase; GCN5L2 HAT assay, ThioGlo1 CoA-SH fluorescence; AID 504327; Potency, µM (series often up to 58.9 µM), for the others: at the top dose activity change, negative = inhibition, most hits filed as inhibitors; Q92830; hit rate 0.21% among 390,000
Target sequence (Q92830 whole entry, looked up): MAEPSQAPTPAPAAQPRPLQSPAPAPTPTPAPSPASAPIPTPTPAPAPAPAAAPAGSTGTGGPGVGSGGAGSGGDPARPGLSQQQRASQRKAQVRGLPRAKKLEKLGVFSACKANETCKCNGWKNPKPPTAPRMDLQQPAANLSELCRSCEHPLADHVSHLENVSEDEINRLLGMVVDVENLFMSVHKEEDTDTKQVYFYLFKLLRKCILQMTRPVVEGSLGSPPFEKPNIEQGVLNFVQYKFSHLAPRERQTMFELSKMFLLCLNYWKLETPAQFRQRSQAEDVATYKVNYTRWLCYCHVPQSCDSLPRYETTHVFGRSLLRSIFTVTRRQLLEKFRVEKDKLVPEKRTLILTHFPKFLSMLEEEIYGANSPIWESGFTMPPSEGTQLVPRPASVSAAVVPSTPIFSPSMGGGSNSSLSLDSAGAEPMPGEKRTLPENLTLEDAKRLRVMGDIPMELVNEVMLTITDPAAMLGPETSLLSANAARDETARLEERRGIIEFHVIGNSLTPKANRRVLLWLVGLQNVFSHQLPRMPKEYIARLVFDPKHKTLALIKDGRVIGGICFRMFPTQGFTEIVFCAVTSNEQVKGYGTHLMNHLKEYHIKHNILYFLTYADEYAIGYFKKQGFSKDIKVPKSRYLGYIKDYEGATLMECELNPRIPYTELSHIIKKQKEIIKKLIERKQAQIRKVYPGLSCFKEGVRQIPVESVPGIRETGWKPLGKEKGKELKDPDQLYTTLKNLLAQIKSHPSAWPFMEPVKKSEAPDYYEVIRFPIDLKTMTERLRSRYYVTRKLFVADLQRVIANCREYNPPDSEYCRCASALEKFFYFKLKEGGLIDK
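Enzyme at 20nM final was mixed with library compounds for 15 min at room temperature. Peptide H3(1-25) at 75uM, acetyl-CoA at 70uM and ThioGlo1 at 50uM were then added. Plates were read immediately and after 20 min (Ex340nm/Em540nm).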
VDR inhibitor: vitamin D3 receptor (human) inhibition. hit rate 0.93% among 400,000. Potency, µM, inactives show max response, negative = inhibition, hits mostly inhibitors. VDR-SRC2-3 peptide fluorescence polarization, 2 h. P11473
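Inhibition of the VDR/SRC2-3 peptide interaction is quantified by fluorescence polarization. Compounds (23 nl, pintool) incubate with the reagents for 2 hours at ambient room temperature.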
12-LOX inh: blocks human arachidonate 12S-lipoxygenase. Potency, µM (titrated, usually from 108 µM), for inactives: at the top dose activity change, negative = inhibition, usual class: inhibitors. AID 1671190. hit rate 1.1% among 580,000. P18054. purified 12hLO, xylenol orange hydroperoxide absorbance
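Purified human 12hLO at 150 nM in 25 mM Hepes, 0.01% Triton X-100, pH 7.0, preincubated 15 min at room temperature with compound. Reaction started with 40 uM arachidonic acid, 30 min at room temperature. Hydroperoxide measured by Fe-xylenol orange, 573/405 nm absorbance ratio.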
Starred values were filed as active, the others as inactive; u = inconclusive; x = no result given; ! = not active in a repeat; [ ] = dose if it differs, or a comment. Calls follow the shape of the dose curve; as a rule, active = well fitted curve in the direction sought with a large enough effect; inconclusive = small, poorly fitted or top-dose-only effect, or another doubt; inactive = no such curve, though single readings can be large; an effect the other way counts as inactive or inconclusive. % is scaled to controls: 0 for no effect and ±100 for the full control effect; potency is read from the fitted curve at half-maximal effect.

SMILES	PLK1 PBD inh	KAT2A inh	VDR inhibitor	12-LOX inh
Cc1nn(CC(=O)N2CCCCCC2)c(C)c1S(=O)(=O)NC(C)(C)C	x	x	x	-16.3%
CCCCc1c(-c2ccccc2OC)ncn1Cc1ccc(Cl)cc1Cl	x	x	x	31.6µM*
Cc1nc(SC(C)c2ccc(F)c(F)c2)sc1CC(N)=O (stereo not given)	x	x	x	-7.2%
O=C(/C=C/Nc1ccc(Oc2ccccc2)cc1)c1ccc(F)cc1	x	x	x	24.4%
COc1ccc(CN2CCCC3(C2)C(=NC2CCCCC2)NC(=O)N3c2cc(F)cc(F)c2)cc1 (stereo not given)	x	x	x	16.8%[6.33 µM]
Fc1ccccc1NC(=S)NCCc1ccccc1	2.99µM*	-3.0%	-22.4%	0.0%
CCOC(=O)c1c(NC(=O)/C=C/C(=O)O)sc(C)c1-c1ccc(C)c(C)c1	u	-21.2%	u	-28.2%
COc1cc2oc(=O)c3c4c(cc5ccc(c1CCN(C)C)c2c53)OCO4	x	x	39.8µM*	72.9%
CCCCCCCCCCC1=C(C)C(=O)C(OC)=C(OC)C1=O	x	-4.7%	39.8µM*!	8.0%[176 µM]
COc1ccc(C)cc1NC(=O)Cc1csc(NC(=O)Nc2ccccc2OC)n1	29.9µM*	x	x	0.8%
Cc1cc(N2CC(C)OC(C)C2)nc2ccccc12 (stereo not given)	26.7µM*	-9.0%	u	-2.1%
CC(C(=O)N(C)CC(=O)Nc1ccccc1C(F)(F)F)N(C)Cc1ccccc1Br (stereo not given)	x	x	x	-3.6%
Cc1ccc(OCc2cc(C(=O)N3CCCC(C)C3)no2)cn1 (stereo not given)	-12.5%	x	x	-17.5%
CCOc1cc(/C=C2/NC(=O)NC2=O)ccc1OCc1ccc(Cl)cc1	x	x	x	26.5%
Cc1cc(SCC(=O)c2ccc(O)c(O)c2)nc2ccccc12	-21.9%	-2.7%	-26.1%	6.31µM*
O=C(NCc1ccc(-c2nc3ccccc3s2)cc1)c1ccco1	-2.4%	1.8%	5.1%	-19.3%
O=C(CCl)c1ccc2[nH]c(=O)oc2c1	7.52µM*	-6.0%	-16.9%	u
COC(=O)C1=C(N)OC2=C(C(=O)CC(C)(C)C2)C1c1ccccc1OC (stereo not given)	-10.9%	-10.9%	1.7%	-14.3%
COc1ccc(C2/C=C\CC(NC(=O)OCC3c4ccccc4-c4ccccc43)CC(=O)N2Cc2ccccc2F)cc1 (stereo not given)	29.9µM*	-16.6%	u	x
Cc1ccc(C(=O)NC(=S)Nc2ccc(N3CCOCC3)cc2)cc1C	u	-3.7%	-21.3%	17.8µM*
COc1ccc(C(=O)NCC23C=CC(O2)C2C(=O)N(Cc4ccccc4)C(=O)C23)cc1 (stereo not given)	-2.5%	-8.2%	2.1%	-0.8%
O=C(Nc1ccc(-c2cnc(C3CC3)o2)cc1)c1cccc(F)c1	x	x	x	-31.6%
O=C(CSc1ncc(-c2ccc(Cl)cc2)o1)Nc1ccc(Cl)cc1	x	x	x	-3.9%
CCN(CC)C(=O)c1ccc(CNC(=O)N(C)C(C2CC2)C2CC2)cc1	x	x	x	6.4%
Cc1ccc(S[C@@H](CCN2CC[C@H](O)CCC2=O)c2ccccc2)cc1	u	1.6%	-0.5%	35.5µM*
SMILES	PLK1 PBD inh	KAT2A inh	VDR inhibitor	12-LOX inh
COc1cc(C)c(CN2CCC(n3nccc3NC(=O)C3CC3)CC2)cc1C	-1.3%	-2.6%	-17.1%	-12.3%
CC1CCN(C(=O)c2cc(Cl)ccc2NC(=O)c2ccco2)CC1	2.7%	-2.8%	-8.5%	0.7%
Cc1nc2ccccc2c(C)c1CC(=O)NCCc1ccccc1F	x	x	x	17.8µM*
CC(=O)C[C@](N)(c1ccccc1)C(F)(F)F	x	x	x	9.8%
CCn1c(O)c(/C=C/C=C/C=Nc2ccccc2)sc1=S	u	-2.5%	22.4%	u
CCOC(=O)c1sc(NS(=O)(=O)c2ccccc2)nc1C	-8.1%	-13.2%	4.0%	4.0%[57.4 µM]
Cc1ccc(N/N=C/c2ccc(N3CCOCC3)cc2)cc1C	-13.9%	-7.1%	-5.1%	8.91µM*
CC(=O)N1c2ccc(S(=O)(=O)NCCC(=O)Nc3ccc(OC(F)(F)F)cc3)cc2CC1C (stereo not given)	6.7µM*	-6.7%	u	2.0%
CSC1CCCCC1(O)CSc1nc(-c2ccc(C)cc2)cc(-c2ccccc2)c1C#N (stereo not given)	x	x	x	-1.6%
COc1ccc(C(=O)/C=C/c2cccc(OCc3ccccc3)c2)cc1CSCC(=O)O	21.2µM*	u	12.6µM*	0.0%
COc1ccc(-n2c(SCC(=O)Nc3ccccc3)nc(O)cc2=O)cc1	-0.8%	-18.8%	-12.8%	u
COc1ccc(NC(=O)CSc2nc(O)cc(=O)n2-c2ccc(OC)cc2)cc1	-2.5%	-16.2%	0.6%	12.6µM*
COc1cc(/C=C2\SC(=S)N(C(C(=O)O)c3ccccc3)C2=O)cc(OC)c1OC (stereo not given)	u	-8.2%	u	u
COCCCNC(=S)Nc1cccc2ncccc12	26.7µM*	0.8%	-18.5%	-4.1%
COc1ccc(C(=O)NC(=S)NCc2ccccc2)cc1OC	-7.2%	-10.6%	-8.3%	15.8µM*
COc1ccccc1-c1nc(Nc2ccncc2)c2ccccc2n1	x	-17.9%	u	28.2µM*
Cc1ccc2cc(CN(Cc3ccc4c(c3)OCO4)Cc3nnnn3Cc3ccco3)c(=O)[nH]c2c1C	-11.5%	-13.4%	-0.1%	12.6µM*
COc1ccc(C(c2c(C)n(C)n(-c3ccccc3)c2=O)c2c(C)n(C)n(-c3ccccc3)c2=O)cc1	-0.2%	1.0%	-1.3%	u
Cc1cccnc1NCc1ccc(O)c2ncccc12	18.9µM*	-2.7%	-22.5%	u
CN(C)CCCN(C(=O)c1ccc(C(=O)c2ccccc2)cc1)c1nc2ccc(F)cc2s1	6.5%	-3.8%	17.9%	u
O=C(Nc1ccc(F)cc1)c1ccccc1F	-3.4%	x	-9.2%	11.5%
COC(=O)[C@H](C)NC(=O)Nc1ccc(S(N)(=O)=O)cc1	-5.8%	-3.1%	-17.5%	-23.9%
COc1ccc(CNC(=S)NCc2ccc(Cl)cc2)cc1OC	-2.6%	u	13.1%	50.1µM*
O=C(O)c1cnn(-c2nc(-c3ccc(Cl)c(Cl)c3)cs2)c1C(F)(F)F	26.7µM*	0.5%	u	u
CCOC(=O)C1C(=O)CC(C)(O)C(C(=O)OCC)C1c1ccco1 (stereo not given)	3.36µM*	2.2%	-21.0%	-9.6%
SMILES	PLK1 PBD inh	KAT2A inh	VDR inhibitor	12-LOX inh
CCOc1ccc(C2C=C(c3ccccc3)Nc3nnnn32)cc1 (stereo not given)	0.8%	-8.2%	13.0%	-14.0%
CCN1C(=O)[C@H]2[C@@H](c3ccc(-c4ccc5c(c4)OCO5)cc3)N3CCC[C@@]3(C(=O)OC)[C@H]2C1=O	-2.3%	-11.0%	-5.5%	-11.0%
Brc1ccc2nc(-c3ccco3)c(CC3CCCCC3)n2c1	u	x	x	15.8µM*
COc1ccc(C(=O)/C=C2/C(=O)Nc3ccccc32)cc1OC	-23.4%	-4.6%	-14.7%	-19.6%
CN1C(=O)N(C)C2(CCN(CCOc3ccc(F)cc3)C2)C1=O (stereo not given)	x	x	x	50.1µM*
CCOC(=O)c1cccc(Nc2nc3ccccc3nc2NS(=O)(=O)c2cc(C)ccc2C)c1	x	x	x	-26.3%
O=C(CSc1ncnc2scc(-c3ccccc3)c12)N1CCN(c2ccccc2F)CC1	-5.9%	-0.5%	-12.6%	0.2%
CC1CCC(NC(=O)Nc2cccs2)CC1 (stereo not given)	-18.0%	-4.9%	-1.8%	12.6µM*
COc1cccc(-c2nc(N(C)C)c3ccccc3n2)c1	x	u	56.2µM*	u
C#CCSC1=C(C#N)C(c2cccs2)C(C(=O)OCC)=C(C)N1 (stereo not given)	-22.9%	-2.0%	-10.4%	-10.9%
O=C(O)/C(=C\c1ccc(Br)cc1)Sc1nc2ccccc2s1	x	x	x	8.91µM*
